Active and inactive are the calls of the source. Unless noted, the rule behind the calls is not given here.
Legend:
[1] = compounds altering circadian rhythm period length – cell-based, LOPAC library, luminescence reporter (AID 2774); conditions: circadian reporter cells, at 7 µM, actives lie on both sides;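 note: values are relative to mean of DMSO wells on each plate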
[2] = system: Hepatitis C virus NS3 helicase; assay: blockers of NS3h binding to ssDNA – biochemical, fluorescence polarization, LOPAC1280 library, primary screen (AID 687035; in the data active = inhibition above about 37%); conditions: Purified HCV NS3 helicase, Cy5-dT15 ssDNA binding fluorescence polarization; stronger effect = higher value; concentration not given here
[3] = compounds altering Cy5-DNA-NS3h complex signal – biochemical, LOPAC1280, artefact control for HCV NS3 helicase inhibitor project (AID 687037); conditions: Cy5-DNA-NS3h complex fluorescence interference counterscreen
[4] = viability loss with induced miR-34 in A549 – imaging, A549 dox-inducible miR-34, nuclei and caspase counts, primary screen (AID 1347080;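 active = compounds whose cell count with miR-34 switched on is under 0.7 times the count with it off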); conditions: A549 miR-34 inducible, Hoechst nuclei count, 48 h
[5] = blockers of cellular phospholipid synthesis – cell-based, LOPAC library, screen 4, primary screen (AID 1347384); conditions: animal cells, phospholipid biosynthesis inhibition screen; at 10 µM
[6] = galactose survival enhancers in mitochondrial complex I cybrids – cell-based, galactose medium, ATP luminescence, primary screen (AID 1645843;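 active = z-score of at least 1.8 in each of two replicates, scored against plate mean and spread of sample wells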;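 note: positive z means more ATP and so rescue of galactose-driven cybrid death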); conditions: complex I mutant cybrid cells, 72 h, stronger effect = higher value
[7] = stronger effect = lower value, cell number ratio, induced over uninduced
[8] = measured here: relative caspase fold change +Dox/-Dox
[9] = measured here: total cells with miR-34 induction, stronger effect = lower value
[10] = measured here: total cells without miR-34 induction

Structure (SMILES)	period change [1]	inhibition [2]	fluorescence ratio (interference) [3]	fold change [4, 7]	fold change [4, 8]	cell count [4, 9]	cell count [4, 10]	outcome [5]	z-score [6]
COc1cc(C(O)CO)ccc1OS(=O)(=O)O (stereo not drawn)	-0.25 h (inactive)	-2% (inactive)	1 (inactive)	1.02 (inactive)	1.08	10400	10200	inactive	0.025 (inactive)
CCCCN(CC)c1nc(C)nc2c1c(C)cn2-c1c(C)cc(C)cc1C	–	–	–	1.08 (inactive)	0.964	6200	5770	inactive	-1.29 (inactive)
C[C@H]1CC2C3CCC4=CC(=O)C=C[C@]4(C)[C@@]3(Cl)[C@@H](O)C[C@]2(C)[C@@]1(O)C(=O)CO (stereo partly drawn)	-0.07 h (inactive)	-3% (inactive)	1 (inactive)	0.918 (inactive)	1.96	7200	7840	inactive	1.25 (inactive)
COc1ccc(C(=O)/C(Cc2cc(OC)c(OC)c(OC)c2)=C(\C(=O)O)c2ccc3c(c2)OCO3)cc1	–	–	–	1.31 (inactive)	1.24	3900	2980	inactive	-1.33 (inactive)
CC(C)COC(=O)OCN1C(=O)CN(CCN2CC(=O)N(COC(=O)OCC(C)C)C(=O)C2)CC1=O	-0.045 h (inactive)	1% (inactive)	1 (inactive)	0.995 (inactive)	1.59	8180	8220	inactive	0.435 (inactive)
C=CCn1c(=O)c2c(nc(-c3ccc(S(=O)(=O)O)cc3)n2C)n(C)c1=O	-0.155 h (inactive)	-3% (inactive)	1 (inactive)	1.02 (inactive)	2.49	10300	10100	inactive	0.335 (inactive)
COc1ccc(/C=C/c2nc(NCCCN(C)C)c3ccccc3n2)cc1	–	–	–	1.02 (inactive)	1.21	1330	1300	inactive	-1.21 (inactive)
CN1CCc2ccccc2Cc2[nH]c3ccccc3c2CC1	-0.08 h (inactive)	-2% (inactive)	1 (inactive)	1.04 (inactive)	0.882	9860	9460	inactive	-0.35 (inactive)
O=C(c1ccc2c(c1)OCCO2)N1CCCCC1	-0.22 h (inactive)	-1% (inactive)	1 (inactive)	1.07 (inactive)	1.38	9110	8530	inactive	0.315 (inactive)
Nc1nc2ccc(Cl)cc2n2c(-c3ccccc3)nnc12	–	–	–	1.08 (inactive)	0.972	11200	10300	inactive	1.13 (inactive)

From PubChem BioAssay
